FLuc counter – qHTS profiling assay for firefly luciferase inhibitor/activator using purifed enzyme and Km concentrations of substrates (counterscreen for miR-21 project); Luciferin 4-monooxygenase (Photinus pyralis), P08659; purified FLuc, Km substrates, luminescence inhibition; Potency, µM (titrated, usually from 57.5 µM), inactives show at the top dose activity change, negative = inhibition, actives largely listed as inhibitors; 360,000 compounds, 6.9% hits; AID 588342, 2011;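 further: plate controls were vehicle for no effect and reference inhibitor for full effect; nearly all actives have a fitted effect of over 55% in size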
Target sequence (P08659 whole entry, looked up): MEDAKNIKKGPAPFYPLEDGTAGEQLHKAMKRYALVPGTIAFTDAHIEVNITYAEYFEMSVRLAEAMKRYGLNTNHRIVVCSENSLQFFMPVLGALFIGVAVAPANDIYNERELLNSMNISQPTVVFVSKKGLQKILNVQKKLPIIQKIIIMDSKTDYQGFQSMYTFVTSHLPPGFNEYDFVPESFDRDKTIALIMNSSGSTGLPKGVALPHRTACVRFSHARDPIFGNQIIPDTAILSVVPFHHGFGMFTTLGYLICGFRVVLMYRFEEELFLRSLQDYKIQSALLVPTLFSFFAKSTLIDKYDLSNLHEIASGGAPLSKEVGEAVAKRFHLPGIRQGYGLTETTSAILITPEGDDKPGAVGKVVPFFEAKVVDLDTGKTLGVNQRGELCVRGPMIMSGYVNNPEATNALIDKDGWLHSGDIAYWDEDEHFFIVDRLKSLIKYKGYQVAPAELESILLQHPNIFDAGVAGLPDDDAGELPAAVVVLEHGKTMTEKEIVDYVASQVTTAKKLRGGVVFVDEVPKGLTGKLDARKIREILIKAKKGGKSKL
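Purified P. pyralis luciferase (10nM final) with 10uM D-luciferin and 10uM ATP (Km levels) in 50mM Tris acetate pH 7.5, 10mM Mg acetate, 0.01% Tween-20, 0.05% BSA; qHTS 6-point titration, ~60 µM downward; luminescence read.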
SMN2 splice enh – qHTS Assay for Enhancers of SMN2 Splice Variant Expression; HEK293 SMN2-luciferase splicing reporter, luminescence, 30-36 h; 210,000 compounds, 2.8% hits; Potency, µM (series often up to 46.1 µM), for the others: at the highest dose activity change, positive = activation, usual class: activators; further: % of control where 0% means no effect; nearly all actives have a fitted effect of over 55% in size
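HEK293 cells carry an SMN2 […]–luciferase reporter in which exon 7 inclusion puts luciferase in frame. Cells were plated 10-12 h before compound addition, then incubated 30-36 h at 37C. ONE-Glo luminescence was read; sodium butyrate at 4.5 mM final served as control.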
Rab9 promoter act – qHTS Assay for Rab9 Promoter Activators | Huh7 Rab9 promoter-luciferase reporter, luminescence, 24 h | Potency, µM (highest dose often 9.22 µM), inactives show at the highest dose activation, negative = inhibition, actives largely listed as activators | 320,000 compounds, 2.8% hits | AID 485297, 2010; further: % of control where 0% means no effect; nearly all actives have a fitted effect of over 60% in size
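Stable Rab9-luc Huh7, 1500 cells/well, 2 h settle; cmpd in DMSO, 24 h, 37 °C/5% CO2; luciferase reagent 10 min RT; luminescence.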
NPC1 prom act – qHTS Assay for NPC1 Promoter Activators | AID 485313, 2010 | Huh7 NPC1 promoter luciferase reporter, 24 h | 320,000 compounds, 2.4% hits | Potency, µM (doses to about 9.22 µM), for inactives: at the top dose activation, actives largely listed as activators; further: % of control where 0% means no effect; nearly all actives have a fitted effect of over 60% in size
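Readout is luciferase luminescence, reflecting NPC1 promoter activation in stably transfected Huh7 cells after 24 h compound exposure at 37 °C in reduced-serum medium with 10% FBS.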
ELG1 repair inh – qHTS screen for small molecules that inhibit ELG1-dependent DNA repair in human embryonic kidney (HEK293T) cells expressing luciferase-tagged ELG1; Potency, µM (top dose mostly 46.1 µM), without a hit: at the top dose activity change, negative = inhibition, most hits filed as inhibitors; 330,000 compounds, 2.3% hits; HEK293T ELG1-luciferase reporter, luminescence, 16 h; DNA damage induced by 5-fluorouridine; AID 504467, 2011; further: on the % scale 0 is the no-effect control and ±100 the full control effect; nearly all actives have a fitted effect of over 55% in size
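In this reporter screen, reduction of luminescence relative to DMSO vehicle indicated activity. Compounds and 5-fluorouridine were added together to 2,000 cells per well, incubated for 16 hr at 37 °C, then developed with ONE-Glo.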
ELG1 genotox – qHTS screen for small molecules that induce genotoxicity in human embryonic kidney (HEK293T) cells expressing luciferase-tagged ELG1; 330,000 compounds, 1.3% hits; Potency, µM (doses to about 46 µM), without a hit: top-dose activity change, positive = activation, actives largely listed as activators; HEK293T ELG1-luciferase reporter, luminescence, 16 h; further: % of control where 0% means no effect; nearly all actives have a fitted effect of over 60% in size
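DMSO vehicle served as control against compound-treated ELG1-luciferase HEK293T cells; exposure lasted 16 hr at 37 °C and 5% CO2, followed by ONE-Glo luminescence detection after 30 min.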
* = called active by the depositor; ? = inconclusive; / = not tested or not shown; [ ] = dose if it differs, or a comment. Sampled rows, rich in hits. Any-hit rate of the full collection: about 9.2%. The call rests on the fitted dose curve; in most records, active means well fitted curve in the direction sought with a large enough effect; inconclusive means small, poorly fitted or top-dose-only effect, or another doubt; inactive means no such curve, though single readings can be large; an effect the other way counts as inactive or inconclusive. Potency means the concentration at half of the fitted maximal effect.

SMILES | FLuc counter | SMN2 splice enh | Rab9 promoter act | NPC1 prom act | ELG1 repair inh | ELG1 genotox
COc1ccc(OC)c(-c2nn(-c3ccccc3)cc2C(=O)NCC(c2ccco2)N2CCCC2)c1 (stereo not drawn) | 2% | / | -3% | -4% | ? | 0%
O=C1NC(=O)/C(=C/c2ccc(O)cc2)S1 | 15µM* | / | ? | 30% | ? | ?
COc1ccc(C=C(c2nc3ccccc3s2)c2nc3ccccc3s2)cc1O | 11µM* | -50% | 6% | 0% | -22% | ?
CC1(C)Cc2c(c(-c3ccco3)nc3sc4c(NCC5CCCO5)ncnc4c23)CO1 (stereo not drawn) | 2% | -14% | -3% | -3% | 7.3µM* | 2%
CCn1c(SCC(=O)N2CCN(c3ccccc3)CC2)nnc1-c1c[nH]c2ccccc12 | 0% | -75% | -7% | -4% | 13µM* | -10%
COc1ccc(NC(=O)n2ncc3c(C)cccc32)cc1OC | 1.9µM* | / | 3.2µM* | 2.2µM* | ? | ?
Cc1ccc(CS(=O)(=O)Cc2ccc(C(=O)NC3CCCC3)o2)cc1 | 3% | / | -3% | -4% | -11% | 2%
Nc1nc2c([nH]c(=O)n2C2OC(CO)C(O)C2O)c(=O)[nH]1 (stereo not drawn) | / | -1% | / | / | / | /
COc1ccc(-n2c(SCC(=O)Nc3ccc(NC(C)=O)cc3)nc3c([nH]c4ccccc43)c2=O)cc1OC | -6% | / | 6% | 9% | -10% | 13%
COCCCNC(=S)Nc1ccc(N2CCCCC2)cc1 | -6% | 16% | 13% | 11% | 10% | 4%
CSc1n[nH]c(-c2ccc(C(F)(F)F)cc2)n1 | 17µM* | / | ? | ? | ? | ?
COc1ccc(N(CC(=O)N2CCc3ccccc3C2)S(=O)(=O)c2ccc(C)cc2)cc1Cl | -12% | -12% | / | / | / | /
N/C(=N\OC(=O)C12CC3CC(CC(C3)C1)C2)c1ccccn1 | 7.6µM* | 23% | 20% | 17% | ? | ?
COC(=O)c1cc(-c2ccc(Cl)cc2Cl)n[nH]1 | 15µM* | 21% | -2% | 1% | ? | ?
Cc1coc2cc3oc(=O)c(CC(=O)N[C@@H](CC(C)C)C(=O)O)c(C)c3cc12 | 2% | / | -4%[1.84 µM] | 1% | 2% | 0%
O=C(/C=C/c1cn(-c2ccccc2)nc1-c1cccc(Cl)c1)N1CCN(c2ccccn2)CC1 | ? | -50% | -6% | -11% | 21µM* | -20%
O=C(Nc1cccc(Cl)c1)Nc1ccc2c(c1)OCO2 | 6.7µM* | 10µM* | 1.6µM* | 2.5µM* | ? | 15%
Cc1ccccc1/C(N)=N/OC(=O)c1ccc(F)cc1 | 1.3µM* | -3% | ? | ? | ? | ?
COc1cc(OC)cc(C(=O)NCCNc2nc3cc(C)cc(C)c3cc2C#N)c1 | -1% | / | -2% | -2% | 16µM* | -8%
CCN(CC)c1ccc(/C=C2/SC(=O)N(C(C)C)C2=O)o1 | 21µM* | 21% | 24% | 26% | ? | -13%
COc1cccc(NC(=O)c2oc3ccc(S(=O)(=O)N4CCOCC4)cc3c2C)c1 | -1% | / | -2% | -4% | 21µM* | -14%
Cc1ccc(S(=O)(=O)N2CCN(C(=O)NCc3ccc(F)cc3)CC2)c(C)c1 | 1% | / | 6% | -3% | -22% | -5%
COc1ccc(NC(=O)Nc2cccc3c2O[C@H](CN(C)S(=O)(=O)c2c(C)noc2C)[C@@H](C)CN([C@H](C)CO)C3=O)cc1 | / | / | / | / | ? | -2%
O=c1c2cc(F)ccc2sn1-c1ccc(F)cc1 | ? | / | 30% | 17% | 19% | 0%
COc1cc(C)ccc1OCCCOc1ccccc1Br | 19µM* | 3% | 1.4µM* | ? | ? | ?
SMILES | FLuc counter | SMN2 splice enh | Rab9 promoter act | NPC1 prom act | ELG1 repair inh | ELG1 genotox
CCCN(CCC)CCCNC(=O)c1cn(-c2ccc(OC)cc2)c(=O)c2ccccc12 | 2% | / | -1% | -3% | 9% | 0%
CN(C(=O)c1cccc(Nc2ccc(-c3ccc4c(c3)OCCO4)nn2)c1)C1CCCCC1 | 0.95µM* | -59% | ? | ? | ? | -21%
COC(=O)c1[nH]c2ccc(Br)cc2c1NC(=O)CN1CCN(C2CCCCC2)CC1 | -1% | 14% | -5% | -3% | ? | ?
CC1=NN(Cc2ccccc2)C(=O)/C1=C\c1ccc(N(C)C)cc1 | 11µM* | 7% | -1% | 1% | 16% | 7%
O=C(CSc1nnc(NC(=O)c2ccc(F)cc2F)s1)NC1CCCC1 | 4.3µM* | / | ? | ? | ? | ?
CC1=NN(c2ccccc2)C(=O)/C1=C\c1sccc1C | 7.6µM* | / | -2% | -5% | ? | 4%
O=C(O)c1ccccc1SCc1cn2cc(Cl)ccc2n1 | 11µM* | ? | 3.2µM* | ? | ? | ?
O=C(CN1C(=O)NC(c2ccccc2)(c2ccccc2)C1=O)NC1CCCCC1 | -2% | / | -1% | -1% | 2% | 3%
CCOC(=O)c1[nH]c(C)c(C(=O)NCc2ccc(C)cc2)c1C | 3% | 11% | -2% | -1% | -2% | 1%
S=c1nc2ccccc2c2nc(-c3ccccc3Cl)[nH]n12 | ? | / | 27% | 16% | ? | -4%
COc1ccc(-n2ncc3c2ncn2nc(-c4ccc(Cl)cc4Cl)nc32)cc1 | 0% | -3% | / | / | / | /
CC(=O)c1ccc(NC(=O)c2noc(C(C)C)c2[N+](=O)[O-])cc1 | -14% | -8% | 18% | 14% | 35% | 13%
O=C(N/N=C/c1ccc(Cl)cc1Cl)c1cccc(F)c1 | 3.4µM* | ? | 2µM* | 1.8µM* | ? | ?
COc1cccc(/C(N)=N/OC(=O)Cc2ccccc2[N+](=O)[O-])c1 | ? | 27% | 20% | 4% | ? | ?

Compound activity as filed in PubChem.
